Common to all, as to assay: NCI-60 one-dose screen, 48 h (100 = growth as untreated, 0 = no growth, -100 = all killed)
One experiment concerns NCI-H23 lung. Conditions: 10 µM unless noted.
The test system of a further experiment is NCI-H226 lung. To be noted: 10 µM unless noted.
A further experiment has as its system NCI-H322M lung. Conditions: 10 µM unless noted.
A further experiment has as its system HOP-62 NSCLC. Conditions: 10 µM unless noted.
The next experiment deals with NCI-H460 lung. To be noted: 10 µM unless noted.
The next experiment deals with HOP-92 NSCLC. Conditions: 10 µM unless noted.
The next experiment concerns NCI-H522 lung. Conditions: 10 µM.
A further experiment concerns 786-0 renal. Conditions: 10 µM unless noted.
A further experiment deals with COLO 205 colon. To be noted: 10 µM unless noted.
The next experiment deals with DU-145 prostate. Conditions: 10 µM unless noted.
The next experiment concerns K-562 leukemia. Conditions: 10 µM unless noted.
The test system of another experiment is MALME-3M melanoma. Conditions: 10 µM unless noted.
The next experiment has as its system MDA-MB-231 breast. Conditions: 10 µM unless noted.
The next experiment deals with RXF 393 renal. Conditions: 10 µM unless noted.
The next experiment concerns SF-268 CNS. Conditions: 10 µM unless noted.
A further experiment concerns SF-295 CNS. Conditions: 10 µM unless noted.
The next experiment deals with SF-539 CNS. To be noted: 10 µM unless noted.
The subject of a further experiment is UACC-257 melanoma. To be noted: 10 µM unless noted.
In a further experiment the test system is M14 melanoma. To be noted: 10 µM unless noted.

Results on eight compounds are retold here after PubChem BioAssay (NCI).

Compounds without any hit were thinned out: in the full panel of roughly 83,000, 20% have a hit.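 Negative percent growth values reflect cell death: -40 means 40% of the cells present at the start died, and -100 means all died.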 A number with no mark means an inactive call. Calls of active or inactive are those of the source. The calls were made as follows: active = growth percent below 10; inactive = the rest.

For `CSc1nc(Nc2ccc(S(=O)(=O)Nc3ccon3)cc2)c(C#N)c(-c2ccc(Cl)cc2)n1`, the growth was 94.2% with NCI-H23 lung; 95% with NCI-H226 lung; 98.3% with NCI-H322M lung; 106% in the experiment with HOP-62 NSCLC; 112% in the experiment on NCI-H460 lung; 109% with HOP-92 NSCLC. Also, the growth in the experiment on NCI-H522 lung is 84.9%; with 786-0 renal, 94.7%; with COLO 205 colon, 108%; in the experiment on DU-145 prostate it was 106%; in the experiment on K-562 leukemia it was -0.642% (active); in the experiment on MALME-3M melanoma, 111%. Further, the growth in the experiment with MDA-MB-231 breast was 102%; with RXF 393 renal it was 110%; in the experiment on SF-268 CNS, 105%; in the experiment with SF-295 CNS, 113%; with SF-539 CNS, 106%; in the experiment on UACC-257 melanoma, 112%. In the experiment with M14 melanoma, the growth is 88.1%.

Consider `O[N+]1=CC=CCC1=S.On1ccccc1=S.[Zn]`, for which the growth was -53.1% (active) with NCI-H23 lung; -85.9% (active) in the experiment on NCI-H226 lung; -87.3% (active) in the experiment with NCI-H322M lung; -86.8% (active) in the experiment on HOP-62 NSCLC; -70.5% (active) with NCI-H460 lung; -64.5% (active) in the experiment on HOP-92 NSCLC. The growth with NCI-H522 lung is -92.4% (active); in the experiment on 786-0 renal it was -74.2% (active); in the experiment with COLO 205 colon, -74.9% (active); with DU-145 prostate, -90.1% (active); in the experiment on K-562 leukemia, -17.7% (active); in the experiment on MALME-3M melanoma, -54.9% (active). In addition, the growth in the experiment with MDA-MB-231 breast was -81.4% (active); in the experiment on RXF 393 renal, -84.9% (active); in the experiment on SF-268 CNS, -46.6% (active); with SF-295 CNS it was -81.5% (active); with SF-539 CNS it was -64.8% (active); in the experiment on UACC-257 melanoma it was -88.8% (active). The growth in the experiment on M14 melanoma was -74.2% (active).

Take `C/C=C(/C(=C/C)c1ccc(O)cc1)c1ccc(O)cc1`: the growth with NCI-H23 lung was 48%; in the experiment on NCI-H226 lung, 69.9%; in the experiment on NCI-H322M lung, 27.4%; with HOP-62 NSCLC, 36%; with NCI-H460 lung it was 20.2%; in the experiment with HOP-92 NSCLC, 58.5%. Also, the growth is 55.3% in the experiment with NCI-H522 lung; 39.3% with 786-0 renal; 73.9% in the experiment on COLO 205 colon; 28.2% with DU-145 prostate; 22.8% with K-562 leukemia; 23.1% in the experiment with MALME-3M melanoma. For the same compound, the growth in the experiment with MDA-MB-231 breast was 49.1%; in the experiment on RXF 393 renal it was 8.39% (active); in the experiment with SF-268 CNS, 45.6%; with SF-295 CNS, 12%; in the experiment on SF-539 CNS, -3.67% (active); in the experiment with UACC-257 melanoma, 53.9%. The growth in the experiment with M14 melanoma is 15.4%.

Consider `CC1c2ccccc2-c2ccccc2N1C` (configuration not stated), for which the growth with NCI-H23 lung was 105%; in the experiment on NCI-H226 lung, 105%; in the experiment on NCI-H322M lung it was 101%; with HOP-62 NSCLC, 100%; with NCI-H460 lung, 105%; with HOP-92 NSCLC, 86.1%. Also, the growth in the experiment on NCI-H522 lung is 87.5%; in the experiment on 786-0 renal, 104%; in the experiment on COLO 205 colon, 107%; in the experiment with DU-145 prostate, 110%; with K-562 leukemia it was 88.3%; with MALME-3M melanoma it was 99.4%. In addition, the growth was 97.4% in the experiment with MDA-MB-231 breast; 116% with RXF 393 renal; 105% in the experiment with SF-268 CNS; 109% in the experiment with SF-295 CNS; 50.2% in the experiment with SF-539 CNS; 114% in the experiment on UACC-257 melanoma. For the same compound, in the experiment with M14 melanoma, the growth was 106%.

`O=C(O)CCC(=O)OC[C@@H](NC(=O)C(Cl)Cl)[C@H](O)c1ccc([N+](=O)[O-])cc1`: the growth in the experiment on NCI-H23 lung is 98.4%; in the experiment with NCI-H226 lung it was 89.3%; in the experiment with NCI-H322M lung it was 99.5%; with HOP-62 NSCLC, 98.5%; in the experiment with NCI-H460 lung it was 111%; in the experiment on HOP-92 NSCLC, 86.7%. The growth with NCI-H522 lung is 91.7%; with 786-0 renal it was 93.7%; with COLO 205 colon it was 99.4%; with DU-145 prostate it was 110%; in the experiment on K-562 leukemia, 98.6%; in the experiment with MALME-3M melanoma, 96%. Further, the growth was 103% in the experiment with MDA-MB-231 breast; 104% in the experiment on RXF 393 renal; 109% with SF-268 CNS; 101% with SF-295 CNS; 100% in the experiment on SF-539 CNS; 104% in the experiment on UACC-257 melanoma. For the same compound, in the experiment with M14 melanoma, the growth was 98%.

For `O=C(Nc1ccccc1)P(=O)(O)c1ccccc1`, the growth in the experiment with NCI-H23 lung is 94%; with NCI-H226 lung, 91.2%; in the experiment with NCI-H322M lung, 119%; in the experiment with HOP-62 NSCLC, 94.3%; in the experiment with NCI-H460 lung, 105%; in the experiment on HOP-92 NSCLC, 78.1%. The growth with NCI-H522 lung was 102%; with 786-0 renal, 110%; with COLO 205 colon, 114%; in the experiment with DU-145 prostate, 108%; in the experiment on K-562 leukemia, 95.7%; in the experiment with MALME-3M melanoma, 123%. Besides, the growth is 100% in the experiment with MDA-MB-231 breast; 105% in the experiment on RXF 393 renal; 98.5% with SF-268 CNS; 122% in the experiment on SF-295 CNS; 90.2% in the experiment on SF-539 CNS; 96.5% in the experiment on UACC-257 melanoma. In addition, the growth in the experiment on M14 melanoma is 103%.

Consider `C#C[C@]1(O)CCC2C3CCc4cc(O)ccc4C3CC[C@@]21C` (some centres not stated), for which the growth was 62.4% with NCI-H23 lung; 81.3% in the experiment on NCI-H226 lung; 81.4% in the experiment with NCI-H322M lung; 35.4% with HOP-62 NSCLC; 17.5% in the experiment with NCI-H460 lung; 75.3% in the experiment on HOP-92 NSCLC. The growth is 10.6% in the experiment on NCI-H522 lung; 44.3% in the experiment with 786-0 renal; 41.1% with COLO 205 colon; 60.8% with DU-145 prostate; 12.7% in the experiment with K-562 leukemia; 43% in the experiment with MALME-3M melanoma. Also, the growth with MDA-MB-231 breast was 66.7%; in the experiment with RXF 393 renal it was 51.5%; with SF-268 CNS it was 47.7%; in the experiment with SF-295 CNS, 22.6%; in the experiment with SF-539 CNS, 21%; in the experiment on UACC-257 melanoma it was 75.2%. Also, the growth with M14 melanoma was 20.4%.

Take `Cc1ccc(/C=C/C(=O)c2ccc(F)cc2)s1`: the growth in the experiment with NCI-H23 lung was 85%; in the experiment with NCI-H226 lung, 85.1%; in the experiment with NCI-H322M lung it was 94.2%; in the experiment on HOP-62 NSCLC, 103%; in the experiment with NCI-H460 lung, 80.6%; in the experiment with HOP-92 NSCLC, 64%. The growth with NCI-H522 lung is 62.8%; with 786-0 renal, 76.7%; with COLO 205 colon, 108%; with DU-145 prostate it was 90.8%; in the experiment with K-562 leukemia, 38.1%; with MALME-3M melanoma, 78.9%. In addition, the growth is 105% in the experiment on MDA-MB-231 breast; 84.8% in the experiment with RXF 393 renal; 92.2% in the experiment with SF-268 CNS; 88.5% in the experiment with SF-295 CNS; 103% in the experiment with SF-539 CNS; 90.3% in the experiment with UACC-257 melanoma. Besides, the growth with M14 melanoma is 95.1%.
